In PubChem BioAssay one finds composite z-score and z-score data, which are given here for eight compounds.

For assay [1], the system named is Wnt5a (protein binding on small-molecule microarray). In words: Wnt5a binders on small-molecule microarray, primary screen, biophysical, 635/667 nm fluorescence (AID 1142).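 Note: fluorescence read at 667 nm with signal to noise per printed feature.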 The following applies: 635 nm fluorescence, higher = more signal.
Assay [2] is described as follows: cell viability in Huh7 cells, primary screen, cytotoxicity control for HCV replication inhibitor project, CellTiter-Glo luminescence, basal, 48 h (AID 1143).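 Note: Huh7 hepatoma cells carrying a hepatitis C replication reporter with no stimulus; test concentration not given here.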 The following applies: Huh7 HCV replicon, higher = more signal, called active from +8 up or from −8 down. A general note: In ATP-based viability assays light output follows the ATP content of the culture.
Assay [3] can be described thus: CREB reporter modulators without forskolin, primary screen, cell-based, PC12, CRE-LacZ reporter, unstimulated (AID 1145). Conditions: no forskolin, luminescence, 4.5 h, higher = more signal, called active from +8 up or from −8 down.
Assay [4] can be described thus: CREB reporter modulators under forskolin, primary screen, cell-based, PC12, CRE-LacZ reporter, forskolin-stimulated (AID 1146).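 Note: PC12 cells with 6xCRE LacZ reporter stimulated by forskolin 10 µM; beta-galactosidase reporter signal reflecting CREB driven transcription.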 Conditions: luminescence, 4.5 h, higher = more signal, called active from +8 up or from −8 down.
The target of assay [5] is Streptavidin (Streptomyces avidinii) (UniProt P22629). In words: streptavidin binders on small-molecule microarray, primary screen, artefact control for SMM compound annotation, biophysical, 635/667 nm fluorescence (AID 1147).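 Note: signal reflects streptavidin binding to arrayed compounds as a control protein.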 The following applies: streptavidin binding, higher = more signal.
Assay [6] is described as follows: small-molecule binders of probe aInhba, primary screen, biochemical, small-molecule microarray, 635/667 nm fluorescence (AID 1148).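 Note: score merges 667nm spot fluorescence with signal-to-noise for antibody binding to printed compounds.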 The following applies: higher = more signal.
Assay [7] concerns the target Torsin-1A (Homo sapiens) (UniProt O14656). As to the kind of experiment: torsin A binders from cell lysate, primary screen, small-molecule microarray, wild-type, 635/667 nm (AID 1149). The following applies: COS7 hTOR1A-WT lysate, 635 nm fluorescence, higher = more signal.
The target is the same in assay [8]. In words: small-molecule binders of mutant TOR1A in lysate, primary screen, cell lysate, small-molecule microarray, COS7 lysate, 635/667 nm fluorescence (AID 1150).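 Note: score pools 667 nm emission and signal to noise measuring lysate protein binding.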 The following applies: COS7 hTOR1A mutant lysate, 635 nm fluorescence, higher = more signal.
Assay [9] concerns Sonic hedgehog protein (Shh). As to the kind of experiment: small-molecule binders of Shh protein, primary screen, biochemical, small-molecule microarray, 635/667 nm fluorescence (AID 1151).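 Note: Shh protein binding to compounds spotted on small-molecule microarray slides; score combines spot fluorescence intensity with signal-to-noise across triplicate slides.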 The following applies: small-molecule microarray binding, 635 nm fluorescence; higher = more signal.
Assay [10] is described as follows: E. coli DRC41 culture turbidity changes, primary screen, E. coli filamentation inducer project, strain DRC41, OD650, 48 h (AID 1152).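 Note: E. coli MC1000 strain DRC41 lacking acrAB efflux pump and sulA.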 The following applies: E. coli DRC41 (acrAB sulA), higher = more signal, called active from +8 up or from −8 down.
The nature of assay [11]: small-molecule binders of probe aLefty1, primary screen, biochemical, small-molecule microarray, 635/667 nm fluorescence (AID 1153).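 Note: score merges spot fluorescence with signal-to-noise ratio from the scanned slide images.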 Conditions: higher = more signal.
The nature of assay [12]: PSAC antagonists in infected red cells, primary screen, cell-based, P. falciparum Indochina, OD700, 1 h (AID 1154). The following applies: P. falciparum Indochina infected RBC osmotic lysis, higher = more signal, called active from +8 up or from −8 down.
Assay [13] is described as follows: PSAC antagonists in infected red cells, primary screen, cell-based, P. falciparum Indochina, OD700, 2 h (AID 1155).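 Note: lysis reports solute entry through the parasite surface anion channel PSAC; channel blockers reduce lysis of infected cells.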 Conditions: P. falciparum Indochina infected erythrocytes, osmotic lysis OD700; higher = more signal, called active from +8 up or from −8 down.
The nature of assay [14]: osmotic lysis modulators in infected erythrocytes, primary screen, PSAC antagonist project, cell-based, P. falciparum Indochina, OD700, 3 h (AID 1156). The following applies: higher = more signal, called active from +8 up or from −8 down.
The nature of assay [15]: PSAC antagonists in infected red cells, primary screen, cell-based, P. falciparum Indochina, OD700, 18 h (AID 1157). Conditions: P. falciparum Indochina infected erythrocytes, osmotic lysis OD700, 18 h; higher = more signal, called active from +8 up or from −8 down.
A short description of assay [16]: modulators of S6 phosphorylation in cells, primary screen, cell-based, A549, cytoblot, luminescence, serum-stimulated (AID 1158).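 Note: serum-stimulated A549 lung adenocarcinoma cells; signal is phosphorylated S6 detected by cytoblot immunostaining with HRP secondary.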 The following applies: A549 phospho-S6 cytoblot, 5 h, higher = more signal.
The target in assay [17] is NADPH oxidase 2 (Homo sapiens) (UniProt P04839). As to the kind of experiment: NOX2-dependent H2O2 signal modulators, primary screen, NOX inhibitor project, cell-based, HEK293-NOX2, PMA-stimulated, Amplex Red fluorescence (AID 1159). Note: test concentration not given here. The following applies: 45 min, higher = more signal, called active from +8 up or from −8 down.
The target in assay [18] is NADPH oxidase 4 (Homo sapiens) (UniProt Q9NPH5). In words: NOX4-dependent H2O2 signal modulators, primary screen, NOX inhibitor project, cell-based, HEK293-NOX4, tetracycline-induced, Amplex Red fluorescence (AID 1160). The following applies: 45 min, higher = more signal, called active from +8 up or from −8 down.
The target of assay [19] is NADPH oxidase 5 (Homo sapiens) (UniProt Q96PH1). In words: NOX5-dependent H2O2 signal modulators, primary screen, NOX inhibitor project, cell-based, HEK293-NOX5, Amplex Red fluorescence (AID 1161). The following applies: HEK293-NOX5, ionomycin, 45 min, higher = more signal.
The nature of assay [20]: A549 cell viability effects, profiling panel, calcein-AM fluorescence, 48 h, basal (AID 1162). Note: test concentration not given here. Conditions: higher = more signal.

Active and inactive are the calls of the source.

Sequence of Torsin-1A (Homo sapiens) (O14656 whole entry, looked up): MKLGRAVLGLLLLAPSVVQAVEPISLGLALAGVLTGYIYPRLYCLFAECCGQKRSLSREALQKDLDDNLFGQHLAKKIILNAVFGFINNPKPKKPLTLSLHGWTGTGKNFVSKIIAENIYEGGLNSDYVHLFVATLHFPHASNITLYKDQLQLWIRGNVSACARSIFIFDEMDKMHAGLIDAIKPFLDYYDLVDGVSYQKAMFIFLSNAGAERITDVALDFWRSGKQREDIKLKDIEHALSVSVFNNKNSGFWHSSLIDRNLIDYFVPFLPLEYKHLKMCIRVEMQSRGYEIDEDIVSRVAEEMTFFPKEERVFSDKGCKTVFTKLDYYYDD
Sequence of Streptavidin (Streptomyces avidinii) (P22629 whole entry, looked up): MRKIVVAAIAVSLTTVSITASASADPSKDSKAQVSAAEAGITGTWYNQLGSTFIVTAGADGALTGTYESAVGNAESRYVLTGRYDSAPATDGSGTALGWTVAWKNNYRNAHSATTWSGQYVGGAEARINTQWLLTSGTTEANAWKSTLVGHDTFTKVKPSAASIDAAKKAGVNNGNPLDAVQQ
Sequence of NADPH oxidase 2 (Homo sapiens) (P04839 whole entry, looked up): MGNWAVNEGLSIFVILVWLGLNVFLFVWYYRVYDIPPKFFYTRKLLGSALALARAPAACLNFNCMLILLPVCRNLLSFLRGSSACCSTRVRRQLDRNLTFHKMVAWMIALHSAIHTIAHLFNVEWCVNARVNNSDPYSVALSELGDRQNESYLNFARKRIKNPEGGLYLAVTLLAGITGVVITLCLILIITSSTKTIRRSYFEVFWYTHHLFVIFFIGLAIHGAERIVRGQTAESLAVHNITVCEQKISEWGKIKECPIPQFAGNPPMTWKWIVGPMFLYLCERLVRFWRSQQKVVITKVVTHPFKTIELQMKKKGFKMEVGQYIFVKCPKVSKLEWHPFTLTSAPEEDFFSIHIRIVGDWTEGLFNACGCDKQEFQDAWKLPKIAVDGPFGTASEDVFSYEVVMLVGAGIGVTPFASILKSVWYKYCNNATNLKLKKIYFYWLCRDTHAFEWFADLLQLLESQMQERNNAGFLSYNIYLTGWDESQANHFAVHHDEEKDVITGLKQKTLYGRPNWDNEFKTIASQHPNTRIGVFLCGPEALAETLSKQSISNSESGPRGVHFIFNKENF
Sequence of NADPH oxidase 5 (Homo sapiens) (Q96PH1 whole entry, looked up): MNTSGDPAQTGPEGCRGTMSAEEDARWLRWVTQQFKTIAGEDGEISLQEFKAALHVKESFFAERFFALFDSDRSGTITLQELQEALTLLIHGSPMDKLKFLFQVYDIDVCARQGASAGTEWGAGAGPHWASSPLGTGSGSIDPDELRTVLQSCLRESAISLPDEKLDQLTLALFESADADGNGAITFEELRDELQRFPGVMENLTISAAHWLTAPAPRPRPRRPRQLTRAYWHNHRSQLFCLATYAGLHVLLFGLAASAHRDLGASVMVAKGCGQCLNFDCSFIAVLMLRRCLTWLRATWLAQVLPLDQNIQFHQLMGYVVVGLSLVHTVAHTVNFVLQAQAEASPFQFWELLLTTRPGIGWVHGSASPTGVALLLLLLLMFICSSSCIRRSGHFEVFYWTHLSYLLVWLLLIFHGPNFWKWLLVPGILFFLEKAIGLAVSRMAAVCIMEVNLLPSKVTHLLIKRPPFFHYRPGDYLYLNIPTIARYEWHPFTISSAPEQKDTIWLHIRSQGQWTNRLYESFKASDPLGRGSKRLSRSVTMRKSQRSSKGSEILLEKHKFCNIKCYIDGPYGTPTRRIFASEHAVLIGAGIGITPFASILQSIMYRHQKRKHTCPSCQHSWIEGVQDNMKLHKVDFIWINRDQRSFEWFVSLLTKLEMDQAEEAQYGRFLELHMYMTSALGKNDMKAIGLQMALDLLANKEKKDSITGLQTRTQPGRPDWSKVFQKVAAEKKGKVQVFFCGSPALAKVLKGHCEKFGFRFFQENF
Sequence of NADPH oxidase 4 (Homo sapiens) (Q9NPH5 whole entry, looked up): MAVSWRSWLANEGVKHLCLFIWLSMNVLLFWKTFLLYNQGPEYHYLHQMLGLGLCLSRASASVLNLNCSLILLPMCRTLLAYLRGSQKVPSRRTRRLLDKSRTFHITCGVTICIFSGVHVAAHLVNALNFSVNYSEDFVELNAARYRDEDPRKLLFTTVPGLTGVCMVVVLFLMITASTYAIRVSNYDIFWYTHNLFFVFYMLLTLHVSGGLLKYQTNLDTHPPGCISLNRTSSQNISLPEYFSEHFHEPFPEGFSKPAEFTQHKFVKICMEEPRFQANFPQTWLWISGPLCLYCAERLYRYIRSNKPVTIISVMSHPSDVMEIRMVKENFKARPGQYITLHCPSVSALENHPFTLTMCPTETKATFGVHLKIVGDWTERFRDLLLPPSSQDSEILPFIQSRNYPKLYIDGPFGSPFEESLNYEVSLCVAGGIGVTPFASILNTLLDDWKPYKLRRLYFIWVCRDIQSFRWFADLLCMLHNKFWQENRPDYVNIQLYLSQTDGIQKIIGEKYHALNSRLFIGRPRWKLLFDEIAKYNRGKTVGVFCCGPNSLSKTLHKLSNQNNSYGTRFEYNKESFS

On to `CC(C)N1CC=CC23O[C@@H]4/C=C\CCCOC(=O)C4[C@H]2C(=O)N(CCCO)[C@@H]3C1=O` (stereo not given in full), for which the composite z-score in [1] was -0.059; in assay [5], -1.1; in [6], -0.176; with Torsin-1A (Homo sapiens) [7], -0.934; in the assay with Torsin-1A (Homo sapiens) [8], 0.367; in assay [9], -0.102. The composite z-score in [11] was 0.236. Moreover, the z-score is -0.354 (inactive) in assay [2]; 0.191 (inactive) in [3]; -0.256 (inactive) in assay [4]; 1.71 (inactive) in [10]; 0.245 (inactive) in [12]; 0.0014 (inactive) in assay [13]. Moreover, the z-score in [14] is 1.1 (inactive); in assay [15], -0.083 (inactive); in assay [16], -0.108; in [17] it was 1.58 (inactive); in assay [18], -1.85 (inactive); in [19] it was 2.19. Also, in assay [20], the z-score is 1.02.

For the compound `O=C1N(CCS(=O)(=O)c2ccccc2)Cc2ccccc2[C@@H]2OC(c3ccc(OCCCO)cc3)=N[C@]12Cc1ccccc1`, the composite z-score came out at 1.14 in assay [1]; 1.66 in assay [5]; 0.243 in [6]; 0.612 with Torsin-1A (Homo sapiens) [7]; 0.29 in the assay with Torsin-1A (Homo sapiens) [8]; 1.96 in [9]. The compound further gave a composite z-score in assay [11] of 0.327. Also, the z-score is -3.69 (inactive) in assay [2]; 0.927 (inactive) in assay [3]; -1.09 (inactive) in [4]; 0.218 (inactive) in [10]; 27.7 (active) in [12]; 18.5 (active) in assay [13]. The z-score in assay [14] was 3.32 (inactive); in [15], 2.53 (inactive); in assay [16], 0.503; in [17] it was -3.23 (inactive); in assay [18], -0.195 (inactive); in assay [19] it was 1.01. For the same compound, the z-score in assay [20] was -1.08.

As for `CCN(CC)c1ccc(N2CC=CC34O[C@@H]5C=CCOC(=O)[C@@H]5[C@H]3C(=O)N(C(C)CO)[C@@H]4C2=O)cc1` (stereo not given in full), the composite z-score in [1] is -0.701; in [5], -1.27; in assay [6], -0.123; with Torsin-1A (Homo sapiens) [7], -1.08; with Torsin-1A (Homo sapiens) [8] it was -0.641; in assay [9], -0.903. This compound also registered a composite z-score in [11] of 0.121. The z-score in [2] was -0.269 (inactive); in assay [3], 0.195 (inactive); in [4], 0.188 (inactive); in [10], 1.55 (inactive); in [12] it was 0.0295 (inactive); in [13] it was 0.447 (inactive). Moreover, the z-score in assay [14] is 0.976 (inactive); in [15] it was 0.255 (inactive); in assay [16], -0.153; in assay [17], 0.126 (inactive); in assay [18], 0.197 (inactive); in assay [19], 0.871. Moreover, the z-score in [20] was 0.271.

On to `CC1CC/C=C\[C@H]2OC34C=CCN(C(C)C)C(=O)[C@H]3N(C(CO)C(C)C)C(=O)[C@@H]4C2C(=O)O1` (stereo not given in full), for which the composite z-score in [1] is -0.0784; in assay [5], -1.28; in assay [6] it was -0.133; with Torsin-1A (Homo sapiens) [7], -0.87; with Torsin-1A (Homo sapiens) [8], -0.22; in assay [9], -0.137. The composite z-score in assay [11] was -0.225. Also, the z-score in assay [2] is 0.114 (inactive); in assay [3], -0.346 (inactive); in [4], -0.791 (inactive); in assay [10], 2.16 (inactive); in [12] it was 1.3 (inactive); in assay [13], -0.74 (inactive). The z-score in assay [14] was 0.604 (inactive); in assay [15] it was -0.531 (inactive); in assay [16] it was 0.0551; in assay [17], 1.49 (inactive); in assay [18], 0.743 (inactive); in assay [19], 1.79. Besides, the z-score in assay [20] was 1.06.

On to `C=C(COC)/C(=C/C[C@H](OC(C)=O)c1cccc(OCCO)c1)c1cc(C(=O)OC)ccc1OC`, for which the composite z-score in assay [1] is 0.44; in [5], -0.356; in [6] it was -0.018; with Torsin-1A (Homo sapiens) [7], 1.34; in the assay with Torsin-1A (Homo sapiens) [8] it was 1.22; in assay [9], 1.72. The composite z-score in assay [11] was -0.101. Also, the z-score in assay [2] is -8.11 (active); in assay [3], 11.5 (active); in [4], -0.4 (inactive); in assay [10] it was 1.59 (inactive); in assay [12], 10.1 (active); in assay [13], 1.78 (inactive). The z-score in assay [14] was -2.63 (inactive); in assay [15] it was -0.0354 (inactive); in [16], 1.44; in assay [17], -1.94 (inactive); in assay [18], 0.00567 (inactive); in assay [19], -3.06. Further, the z-score in assay [20] was -0.344.

For the compound `CCOC(=O)C[C@H]1[C@H](OC(=O)c2cc3ccccc3oc2=O)[C@@H](NC(=O)c2ccccc2)c2cc(OCCCO)ccc2N1C(=O)Cc1ccc(OC)cc1`, the composite z-score came out at 0.146 in [1]; 0.0709 in assay [5]; 0.0464 in assay [6]; 0.151 in the assay with Torsin-1A (Homo sapiens) [7]; 0.098 with Torsin-1A (Homo sapiens) [8]; 0.251 in assay [9]. In [11], the composite z-score was -0.0051. The z-score is -4.64 (inactive) in [2]; 8.63 (active) in assay [3]; -2.07 (inactive) in [4]; 3.12 (inactive) in [10]; 3.28 (inactive) in assay [12]; -0.825 (inactive) in [13]. The z-score in [14] is 0.076 (inactive); in [15], -2.29 (inactive); in [16], 2.39; in [17], -0.224 (inactive); in assay [18], 0.106 (inactive); in [19], 0.874. For the same compound, the z-score in [20] was -0.0571.

For `CCOC(=O)C[C@H]1[C@H](OC(=O)c2ccc(C(=O)c3ccccc3)cc2)[C@@H](NC(=O)Cc2ccc(OC)cc2)c2cc(OCCCO)ccc2N1C(=O)Cc1ccc(OC)cc1`, the composite z-score in [1] was 0.296; in [5], 0.598; in assay [6], -0.122; in the assay with Torsin-1A (Homo sapiens) [7], 0.226; with Torsin-1A (Homo sapiens) [8], 0.413; in [9], 0.697. This compound registered a composite z-score in assay [11] of 0.357. Besides, the z-score is -0.69 (inactive) in assay [2]; 2.14 (inactive) in [3]; -0.899 (inactive) in assay [4]; 1.89 (inactive) in [10]; 4.37 (inactive) in [12]; -0.625 (inactive) in assay [13]. The z-score in [14] is 0.0901 (inactive); in assay [15], -1.14 (inactive); in assay [16] it was 1; in assay [17], 0.676 (inactive); in assay [18] it was 0.79 (inactive); in [19], 1.52. In addition, in assay [20], the z-score was 2.13.

Take `Cc1ccc(S[C@]2(C(=O)NCCN3CCOCC3)CC(=O)N(Cc3cc(C(F)(F)F)cc(C(F)(F)F)c3)[C@@H]2c2ccc(CO)cc2)cc1`: the composite z-score in assay [1] was 0.322; in [5], -0.721; in assay [6] it was -0.0371; with Torsin-1A (Homo sapiens) [7] it was -0.847; with Torsin-1A (Homo sapiens) [8] it was -0.521; in assay [9], -0.105. In [11], this compound displayed a composite z-score of -0.0576. For the same compound, the z-score in [2] is -2.39 (inactive); in assay [3] it was -0.464 (inactive); in assay [4] it was -1.7 (inactive); in [10], 2.85 (inactive); in assay [12], 1.69 (inactive); in assay [13], -0.152 (inactive). Besides, the z-score in assay [14] was -0.468 (inactive); in [15] it was -1.39 (inactive); in [16] it was 2.65; in [17], 0.538 (inactive); in assay [18] it was 0.706 (inactive); in [19] it was 0.754. Besides, in assay [20], the z-score was 0.422.
